In the library only some 19% were active in any assay of this set; here they are far more common.
RORg inh = blocks mouse ROR gamma transcriptional activity | Drosophila S2 Gal4-RORgamma UAS-luciferase reporter, 20 h | Potency, µM (top dose mostly 53.6 µM), without a hit: at the top dose activity change, negative = inhibition, hits mostly inhibitors | 310,000 compounds, 5.4% hits | AID 2551; also: nearly all actives have a fitted effect of over 60% in size
Target sequence (P51450 whole entry, looked up, the tested form may be a part): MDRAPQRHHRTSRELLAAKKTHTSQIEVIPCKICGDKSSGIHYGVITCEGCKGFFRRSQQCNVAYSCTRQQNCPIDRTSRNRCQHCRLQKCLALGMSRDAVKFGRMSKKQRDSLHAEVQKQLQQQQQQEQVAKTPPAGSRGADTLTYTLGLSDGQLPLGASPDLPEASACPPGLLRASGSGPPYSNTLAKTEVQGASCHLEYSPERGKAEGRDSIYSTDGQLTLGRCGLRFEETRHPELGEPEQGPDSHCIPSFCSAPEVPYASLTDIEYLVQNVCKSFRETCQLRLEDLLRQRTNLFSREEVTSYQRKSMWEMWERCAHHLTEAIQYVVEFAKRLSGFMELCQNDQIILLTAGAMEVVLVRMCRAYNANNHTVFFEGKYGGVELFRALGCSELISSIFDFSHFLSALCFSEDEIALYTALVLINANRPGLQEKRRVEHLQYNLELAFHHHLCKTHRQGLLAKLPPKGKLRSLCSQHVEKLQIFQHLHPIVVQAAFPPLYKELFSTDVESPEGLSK
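Read-out: Photinus luciferase luminescence; inhibitors lower reporter signal. Insect Schneider cells with Gal4-ROR gamma fusion under metallothionein promoter, UAS reporter; 700 uM final copper sulfate induction, 20 hr, ambient temperature.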
TDP1 inh = blocks human tyrosyl-DNA phosphodiesterase 1. recombinant TDP1, AlphaScreen DNA substrate cleavage. Potency, µM (highest dose often 130 µM), for the others: at the top dose activity change, negative = inhibition, actives largely listed as inhibitors. 350,000 compounds, 0.28% hits. AID 485290; also: nearly all actives have a fitted effect of over 40% in size
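Recombinant E. coli-expressed Tdp1 (1 nM) preincubated with compound 15 min at RT, then 5'-biotin/3'-phosphotyrosine-FITC DNA substrate (15 nM) added for 5 min. AlphaScreen beads (10 ug/ml) added, 10 min RT; tyrosine-FITC cleavage read as signal loss.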
VP16 counter = Gal4-VP16 reporter inhibition counter-screen. Drosophila S2 Gal4-VP16 UAS-luciferase, luminescence, 20 h. Potency, µM (doses to about 53.6 µM), inactives show at the top dose activity, negative = inhibition, most hits filed as inhibitors. 310,000 compounds, 3.5% hits;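 also: Gal4-VP16 expression switched on by copper sulfate through the metallothionein promoter; nearly all actives have a fitted effect of over 50% in size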
DT40 TDP1 CPT = growth inhibition of DT40 Tdp1-/-;hTDP1 cells with camptothecin (screen for TDP1 inhibitors); chicken DT40 Tdp1-/-;hTDP1 cells + 20 nM CPT, ATP luminescence, 48 h; Potency, µM (highest dose often 46.2 µM), for the others: at the highest dose activity change, negative = growth inhibition, usual class: inhibitors; 420,000 compounds, 12% hits; also: nearly all actives have a fitted effect of over 55% in size
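Chicken DT40 Tdp1-/- cells stably complemented with human TDP1 were seeded at 400 cells/well in medium containing 20 nM camptothecin, exposed to pin-transferred compounds, and grown at 37 °C for at least 48 hr. Viability was read as ATP luminescence.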
TDP1 cell noCPT = qHTS for Inhibitors of human tyrosyl-DNA phosphodiesterase 1 (TDP1): qHTS in cells in absence of CPT; 420,000 compounds, 15% hits; DT40 Tdp1-/- hTDP1 cells, no CPT, ATP luminescence, 48 h; Potency, µM (highest dose often 46.2 µM), without a hit: at the top dose activity change, negative = growth inhibition, actives largely listed as inhibitors; also: nearly all actives have a fitted effect of over 55% in size
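Stably hTDP1-transfected Tdp1-null chicken DT40 cells were treated with library compounds minus camptothecin and grown for at least 48 hr at 37 °C, after which cellular ATP was quantified by luminescence.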
Numbers without * were called inactive; [ ] = dose if it differs, or a comment. Calls follow the shape of the dose curve; as a rule, active = well fitted curve in the direction sought with a large enough effect; inconclusive = small, poorly fitted or top-dose-only effect, or another doubt; inactive = no such curve, though single readings can be large; an effect the other way counts as inactive or inconclusive. % is scaled to controls: 0 for no effect and ±100 for the full control effect; potency is read from the fitted curve at half-maximal effect.

Results for Cc1ccnc(NC(=O)c2sc3cc(Cl)ccc3c2Cl)c1 ?
RORg inh: 2µM*; TDP1 inh: 3.0%; VP16 counter: inconclusive; DT40 TDP1 CPT: -3.0%; TDP1 cell noCPT: -19.9%

Results for CCOC(=O)c1cnc(-n2nc(C)cc2C)nc1Nc1ccc(C)cc1 ?
RORg inh: 0.562µM*; TDP1 inh: 2.1%; VP16 counter: 0.794µM*; DT40 TDP1 CPT: 4.61µM*; TDP1 cell noCPT: 5.17µM*

What do the screens show for `O=C(/C=C/c1ccco1)Nc1sc2c(c1C(=O)O)CCC2`?
RORg inh: -5.3%; VP16 counter: 3.1%; DT40 TDP1 CPT: -7.4%; TDP1 cell noCPT: -22.5%

What do the screens show for `NC(=O)c1ccc(NC(=O)CSC2=Nc3ccccc3C3CC=NN23)cc1` (stereo not given)?
RORg inh: inconclusive; TDP1 inh: 3.8%; VP16 counter: 7.5%; DT40 TDP1 CPT: 9.2µM*; TDP1 cell noCPT: 20.6µM*

How did Cc1ccc(S(=O)(=O)CCSC(=N)N)cc1 do in these assays?
RORg inh: -24.9%; TDP1 inh: 5.1%; VP16 counter: -8.0%; DT40 TDP1 CPT: inconclusive; TDP1 cell noCPT: 16.4µM*

Results for Cc1ccc(Cl)cc1NC(=O)C1CCN(c2nnc(C)c3c(C)n(-c4ccccc4)nc23)CC1 ?
TDP1 inh: 2.8%; DT40 TDP1 CPT: 8.2µM*; TDP1 cell noCPT: 10.3µM*

How did COc1cccc(/C=N/Nc2ccccc2C(=O)O)c1O do in these assays?
RORg inh: inconclusive; VP16 counter: -25.1%; DT40 TDP1 CPT: -8.3%; TDP1 cell noCPT: -1.1%

How did CN1CCC[C@@H]1CCNC(=O)c1cccc2c1C(=O)c1ccc(N3CCCC3)cc1S2(=O)=O do in these assays?
TDP1 inh: 0.7%; DT40 TDP1 CPT: inconclusive; TDP1 cell noCPT: -17.1%

Results for CC(C)(C)c1cc(-c2nc(N)nc(N)n2)cc(C(C)(C)C)c1 ?
RORg inh: 4.5%; TDP1 inh: 5.5%; VP16 counter: -20.5%; DT40 TDP1 CPT: 1.7%; TDP1 cell noCPT: -25.2%

What do the screens show for `Clc1ccc(-c2csc(Nc3ccccc3)[n+]2Cc2ccco2)c(Cl)c1`?
RORg inh: 17.2%; TDP1 inh: 5.1%; VP16 counter: -5.4%; DT40 TDP1 CPT: inconclusive; TDP1 cell noCPT: 23.1µM*

Results for Cc1ccc2oc(=O)n(CCNC(=O)Nc3ccc(Cl)cc3)c2c1 ?
TDP1 inh: 0.0%; DT40 TDP1 CPT: 23.1µM*; TDP1 cell noCPT: 16.4µM*

How did COc1ccccc1C(=O)NNC(=O)C(=O)NC1CCCCC1 do in these assays?
RORg inh: inconclusive; TDP1 inh: 8.4%; VP16 counter: -3.6%; DT40 TDP1 CPT: 20.6µM*; TDP1 cell noCPT: inconclusive

What do the screens show for `N#C/C(=C\c1cccc([N+](=O)[O-])c1)C(=O)Nc1cccnc1`?
RORg inh: -1.7%; TDP1 inh: 4.9%; VP16 counter: 5.1%; DT40 TDP1 CPT: -2.0%; TDP1 cell noCPT: -12.1%

Results for S=C1NC[C@H](Cc2ccccc2)N1CCCCC1CCCCC1 ?
RORg inh: 0.708µM*; TDP1 inh: 2.6%; VP16 counter: 5.01µM*; DT40 TDP1 CPT: inconclusive; TDP1 cell noCPT: 25.9µM*

How did c1csc(-c2cn3ccc4ccccc4c3n2)c1 do in these assays?
RORg inh: 0.3%; TDP1 inh: -2.8%; VP16 counter: inconclusive; DT40 TDP1 CPT: -13.7%; TDP1 cell noCPT: -18.6%

What do the screens show for `OCCOCCn1c(C(CO)Nc2nc(-c3ccccc3Br)cs2)nc2ccccc21` (stereo not given)?
DT40 TDP1 CPT: inconclusive; TDP1 cell noCPT: -21.7%

Results for O=C(NCc1ccc(F)cc1)C1CCN(c2cnccn2)CC1 ?
RORg inh: -1.9%; TDP1 inh: 0.0%; VP16 counter: -8.6%; DT40 TDP1 CPT: 18.4µM*; TDP1 cell noCPT: inconclusive

What do the screens show for `CC1CCCC(C)N1C(=O)c1cc(-c2ccc(Cl)c(Cl)c2)on1` (stereo not given)?
RORg inh: inconclusive; TDP1 inh: -8.6%; VP16 counter: 3.2%; DT40 TDP1 CPT: 18.4µM*; TDP1 cell noCPT: inconclusive
